Assay results reported in PubChem BioAssay (EPA / NIEHS).
Records with an inconclusive call do not appear. Activity calls are given as the source filed them. Rule for the calls: active = hit-call score of the fitted dose curve at least 0.9, where 1 is the maximum; inconclusive = response in the unintended direction; inactive = score below 0.9.

experiment: ACEA_ER_AUC_viability: ACEA Biosciences xCELLigence Real-Time Cell Analysis on Estrogen Receptor Agonism for Viability (AID 2283782);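 note: hit means loss of impedance signal meaning reduced cell growth or viability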
Outline: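 Viability endpoint: reduced impedance area under the curve relative to DMSO, recorded by real-time electrode sensing over ~80 h of continuous exposure. Duplicate plates of T47D in hormone-depleted medium; eight concentrations, 1:4 dilutions, 100 uM maximum.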

| Structure (SMILES) | outcome | AC50 |
| --- | --- | --- |
| COCC(=O)O | inactive |  |
| CC(C)(O)Cc1ccccc1 |  | 27.5 µM (active) |
| COC(=O)C=Cc1ccccc1 | inactive |  |
| CC(CC(C)C)=NO | inactive |  |
| CC(=O)OCC=C(C)C | inactive |  |
| C=CC(=O)OCCCCCCCCCC | inactive |  |
| Cn1cccc1 | inactive |  |
| CC1(C)CC(O)CC(C)(C)N1[O] | inactive |  |
| COC(=O)CC(C)CCC=C(C)C (configuration not stated) | inactive |  |
| CCCCCCCCCCCC(C)=O |  | 66.7 µM (active) |
| CCCC1CCCC(=O)O1 (configuration not stated) | inactive |  |
| C=C(C)C(=O)OCCCCCCCCCCCC | inactive |  |
| O=C(Oc1ccccc1)c1ccccc1C(=O)Oc1ccccc1 |  | 86.1 µM (active) |
| CCC(C)N (configuration not stated) |  | 74.5 µM (active) |
| C=CC(=O)NCOCCCC | inactive |  |
| Cc1cc(C)c(C=O)c(C)c1 | inactive |  |
| Clc1cc(Cl)c(Cl)c(Cl)c1Cl | inactive |  |
| Nc1cccc(N)n1 | inactive |  |
| Nc1ccnc(=O)[nH]1 | inactive |  |

| Structure (SMILES) | outcome | AC50 |
| --- | --- | --- |
| CCOB(OCC)OCC | inactive |  |
| C=CC(=O)NC(C)(C)C | inactive |  |
| Clc1cccnc1 | inactive |  |
| C=Cc1cccc(C)c1 | inactive |  |
| CCN(CC)c1cccc(C)c1 |  | 27.9 µM (active) |
| CCCCCCCCCCCCC | inactive |  |
| CCc1cccc(C)c1N(C(=O)CS(=O)(=O)O)C(C)COC (configuration not stated) |  | 50 µM (active) |
| C=CC(=O)OCC(C)OCC(C)OCC(C)OC(=O)C=C (configuration not stated) |  | 21.3 µM (active) |
| CC1(C)CCC[C@]2(C)[C@H]3CC(=O)O[C@]3(C)CC[C@@H]12 | inactive |  |
| CC/C=C\CCOC(=O)c1ccccc1O |  | 72.7 µM (active) |
| CCCc1ccc(O)c(OC)c1 | inactive |  |
| c1ccc2c(c1)[nH]c1ccccc12 |  | 36.4 µM (active) |
| COC(OC)(C(=O)c1ccccc1)c1ccccc1 |  | 64 µM (active) |
| CC1CCC(C(C)(C)S)C(=O)C1 (configuration not stated) | inactive |  |
| CCCCCCCCCCCC(=O)OCC | inactive |  |
| C=CC(=O)OCCCCCCOC(=O)C=C |  | 85.3 µM (active) |
| O=C1CCCCC1C1CCCCC1 (configuration not stated) | inactive |  |
| CC=C(C)C=CC=C(C)C |  | 50 µM (active) |
